Source: PubChem (National Center for Advancing Translational Sciences (NCATS))
HCV inhibitor = HCV inhibition; Huh7.5.1 HCVcc-Cre infection, luciferase reporter, 44 h; Potency, µM (highest dose often 41.8 µM), for the others: at the highest dose activity change, negative = inhibition, usual class: inhibitors; actives 3.4% (n = 340,000); AID 651820; further: potency means the concentration at half of the fitted maximal effect; on the % scale 0 is the no-effect control and ±100 the full control effect
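1,000 cells/well; 4 h culture; + compound; + HCVcc-Cre (~0.5 moi); 44 h; luciferase substrate, RT 15 min; read 15 sec.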
HCMV inh = inhibitors of human cytomegalovirus. activity change, negative = inhibition, % at 57.5 µM. actives 4.5% (n = 410,000). HFF cells, HCMV-luciferase reporter, 72 h; stronger effect = lower value. AID 1259415; in the data active means activity change below about -60%; inconclusive means no clear call, values can overlap the other calls; inactive means above about -39%; further: on the % scale 0 is the no-effect control and ±100 the full control effect
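After 16 h attachment at 37C, HFF cells received test compound and HCMV-luciferase (1 PFU/cell); reporter luminescence read 72 h later, data normalized against buffer-only and known inhibitor Salinomycin.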
Cycloheximide cs = affects cycloheximide protein synthesis inhibition readout, counter-screen. cell reporter, cycloheximide protein synthesis inhibition counterscreen. max response, %. actives 12% (n = 300,000); in the data active means max response mostly above about 13%, no sharp cut-off; inactive means mostly below about 14%; further: read at 38.3 µM for the half of the compounds with a filed dose; 0% is about no effect
Pf growth 48h = inhibits P. falciparum growth in the first generation, 48 h; P. falciparum luciferase growth in erythrocytes, 48 h; Potency, µM (highest dose often 28.7 µM), inactives show top-dose activity change, negative = inhibition, most hits filed as inhibitors; actives 5.9% (n = 310,000); further: potency means the concentration at half of the fitted maximal effect; on the % scale 0 is the no-effect control and ±100 the full control effect
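Erythrocytes infected with P. falciparum carrying an integrated firefly luciferase reporter (2% hematocrit, 0.1% parasitemia final) were exposed to compounds in RPMI 1640 with 0.5% Albumax at 37 C, 5% CO2. Growth inhibition was scored as reduced luminescence.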
Pf growth 96h = inhibits malaria parasite growth, 96 h; P. falciparum luciferase reporter growth, 96 h; Potency, µM (doses to about 28.7 µM), without a hit: at the top dose activity change, negative = inhibition, hits mostly inhibitors; actives 6.9% (n = 320,000); further: potency means the concentration at half of the fitted maximal effect; on the % scale 0 is the no-effect control and ±100 the full control effect
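Cell-based qHTS: luciferase-tagged P. falciparum in erythrocytes (2% hematocrit, 0.05% parasitemia final) incubated with compounds for 96 hours, 37 C, 5% CO2; luciferase detection reagent then added and luminescence measured.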
Shiga inhibitor = inhibitors of Shiga toxin in Vero cells. Vero cells, Shiga toxin protein synthesis inhibition reporter. inhibition, % at 38.7 µM. actives 9.2% (n = 290,000). AID 2315; in the data active means inhibition mostly above about 28%, no sharp cut-off; inactive means mostly below about 43%; further: 0% is about no effect
Starred values were filed as active, the others as inactive; u = inconclusive; x = no result given; + = active, no number; [ ] = dose if it differs, or a comment. Rows were chosen to be rich in hits. Some 21% of all compounds tested hit in one or more screens of this group. Unless noted, the call rests on the fitted dose curve; in most records, active means well fitted inhibition curve with a large enough effect; inconclusive means small, poorly fitted or top-dose-only effect, or another doubt; inactive means no such curve, though single readings can be large or run the other way.

SMILES | HCV inhibitor | HCMV inh | Cycloheximide cs | Pf growth 48h | Pf growth 96h | Shiga inhibitor
CC(=Nc1ccc(C)cc1C)c1sc2ccccc2c1O | u | -19 | 37* | -44% | 0% | 119*
Cc1nn(C(=O)c2cccc(F)c2)c(C)c1S(=O)(=O)N1CCOCC1 | x | -81* | x | x | x | x
CCCCCCCSc1cc(OC)c(CCNC)cc1OC | u | -99* | -3 | u | u | -24
O=C(NCC(=O)N1CCC2(CC1)NCCc1[nH]cnc12)c1cccc(Cl)c1 | 0% | -25 | 7 | 15% | 7% | 14
O=C(CNC(=S)NC(=O)c1ccccc1)c1ccccc1 | -11% | 13 | 23* | 63% | 36% | 44*
O=C(CCC(=O)c1cccs1)Nc1ncccc1O | 14% | -4 | x | -2% | 28% | x
COc1ccccc1C1=CN(Cc2ccccc2)CCC1=O | -18% | -2 | x | x | x | x
CCOc1ccc(NC(=O)C2CCCN(c3nc(C)cc(C)n3)C2)cc1 (stereo not drawn) | -14% | -27 | -5 | 10% | 5% | 27
CN(C(=O)Nc1ccc(Cl)cc1Cl)C1CCCC1 | 5% | 15 | 18* | 150% | 42% | 44*
Cc1ccc(N2CCN(S(=O)(=O)c3nnc(NC(=O)c4ccco4)s3)CC2)cc1 | 16% | 7 | -3 | u | -3% | 13
O=C(CCN1CCOCC1)Nc1ccc(Cl)cc1 | 12% | -5 | 1 | -1% | -25% | 6
COCCCNC(=O)CCc1c(C)nc2cc(-c3ccc(Cl)cc3)nn2c1C | x | -21 | x | x | x | x
Cc1ccccc1S(=O)(=O)NC(=NCc1ccc(F)cc1)c1ccccc1 | 5% | -26 | x | x | x | x
CCn1c(=O)c(C(=O)Nc2ccccc2F)c(O)c2ccccc21 | 11% | 71 | 9.1* | -6% | u | 43
O=C(Nc1ccc2ccccc2c1)c1cc(F)c(F)cc1Cl | -29% | 37 | 47* | 203% | 0% | 110*
CCCn1c2ccccc2c2cnn(CC(=O)NC3CCC(C)CC3)c(=O)c21 (stereo not drawn) | 5% | 20 | -1 | -9% | 2% | -4
CCOc1ccc(Nc2nc3c(c(=O)[nH]2)CCC3)cc1 | 18% | 13 | -4 | u | u | -7
CC(C)CN(CCNC(=O)CN1C(=O)COc2ccc(S(=O)(=O)N3CCC(C)CC3)cc21)CC(C)C | 8% | -13 | 0 | u | 12µM* | -1
COc1ccc(/C=C/c2ccc3c(Br)ccc(O)c3n2)cc1 | u | u | 39* | 17%[0.00184 µM] | 6% | 94*
COc1ccccc1OCC(=O)N(Cc1nc(-c2ccc(Cl)cc2)no1)C(C)C | u | 14 | -2 | x | 4.1µM* | 19
O=C(NCCn1cc(SCc2cccc(F)c2)c2ccccc21)c1cccc(C(F)(F)F)c1 | x | -92* | x | x | x | x
Cc1ccc(-c2nnn(CC(=O)NC(=O)NC3CCCCC3)n2)cc1 | 5% | -13 | x | 25% | 57% | x
COc1ccc(CNCC(O)(c2ccc(Cl)cc2)c2ccc(Cl)cc2)cc1OC | 13µM* | 18 | -4 | 2.1µM* | 1.5µM* | -22
COc1ccc(C(C)=O)cc1CSC(=S)N1CCSCC1 | x | 22 | x | x | x | x
CCOc1ccc(NC(=O)C2CCCN(c3nn4cc(-c5ccc(OC)cc5)nc4s3)C2)cc1 (stereo not drawn) | x | + | x | x | x | x
SMILES | HCV inhibitor | HCMV inh | Cycloheximide cs | Pf growth 48h | Pf growth 96h | Shiga inhibitor
COc1ccc(NC(=O)CC(NCCc2ccccc2)C(=O)O)c(OC)c1 (stereo not drawn) | 9% | 30 | -6 | -11% | 39% | 32
CN(C(=S)NC(=O)c1ccc(Cl)cc1)C1CCCCC1 | 0% | -5 | 50* | u | 10µM* | 72*
O=c1[nH]c(=O)n(Cc2ccccc2)c2nc(-c3ccc(Oc4ccc(F)cc4)c([N+](=O)[O-])c3)n(CCO)c12 | u | -64* | 0 | 13µM* | u | -1
COC(=O)c1c(NC(=O)C2CCCCC2)sc2c1CCN(C(C)C)C2 | -11% | -24 | -1 | u | u | -6
Cn1cccc1/C=N\NC(=O)c1cncc(Br)c1 | 18% | u | 1 | -5% | 2% | 17
COc1ccccc1CNC(=O)C(=O)Nc1nccs1 | 2% | 9 | -2 | 1% | 25% | 50
